Experimental data: PubChem BioAssay AID1628 (Sanford-Burnham Center for Chemical Genomics, 2009)
The campaign covered roughly 190,000 compounds. About 930 (0.49%) were called active. The list shows a part of the results. Potency and affinity values are given separately. Values without a mark were called inactive.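 How the source made its calls: active means z-score of insulin promoter reporter brightness in nuclei below -3 at 5 µM, with at least 500 cells counted; inconclusive means wells with under 500 cells, flagged as toxic or sparse; inactive means the rest.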

Experiment: insulin promoter down-regulators in MIN6 cells, imaging, high-content screening, mouse beta cells (AID 1628)
Details: MIN6 insulin promoter GFP reporter, at 5 µM, stronger effect = lower value

Compound	z-score
COc1ccc(CC(=O)N2CCN(C)CC2)cc1	3.53
CCCCCn1c(=O)c(C(=O)Nc2nc3ccccc3[nH]2)c(O)c2ccccc21	-3.26 (active)
CN1CC=C2C(C#N)=C(N)C(C#N)(C#N)C(c3ccncc3)C2C1 (stereo unspecified)	8.74
CCCCCCn1c(=O)c(C(=O)Nc2ccncc2)c(O)c2ccccc21	-5.74 (active)
CCCCc1ccc2[nH]cc(CCN)c2c1	3.13
O=C1Nc2ccc(Br)cc2C(c2ccccc2Cl)=NC1O (stereo unspecified)	-0.25
Cc1ccc(Cn2nnnc2CN2CCC(n3nnc4cc(C(F)(F)F)ccc43)CC2)cc1	-3.36 (active)
O=c1[nH]c(=O)n(-c2ccc(F)cc2)c(O)c1C=Nc1ccccc1N1CCCC1	4.37
O=C(O)c1cccc2nc3ccccc3nc12	-0.32
NC(=O)OCCSc1nnc(-c2cccc(C(N)=S)c2)o1	1.36
O=c1cc(C(F)(F)F)c2cc3c4c(c2o1)CCCN4CCC3	17.3
O=[N+]([O-])c1ccc(NCc2ccccc2)c2nonc12	13.4
CN1/C(=C\C=C2C(=O)NC(=S)NC2=O)C(C)(C)c2ccccc21	14.4
CC(C)(C)c1nc(NCc2ccc3c(c2)OCO3)c2nnn(Cc3ccccc3Cl)c2n1	2.04
CCCCCn1c(=O)c(C(=O)Nc2cnccn2)c(O)c2ccccc21	-5.71 (active)
O=C(/C=C/c1c[nH]c2ccccc12)c1c(O)n(CCc2ccccc2)c(=O)[nH]c1=O	16
CCC(=NCCc1c[nH]c2ccccc12)c1c(O)n(C)c(=O)n(C)c1=O	-5.98 (active)
C=CCN1C(=O)/C(=C/c2ccc(N3CCOCC3)o2)C(=O)NC1=S	3.53
CC1CCCC(C2(O)C(=O)Nc3ccccc32)C1=O (stereo unspecified)	5.61
CCn1nc(/C=C/c2ccccc2)nc2c(=O)n(C)c(=O)nc1-2	-4.69 (active)
Cc1cc2c(C(F)(F)F)cc(=O)oc2c2c1NCCC2	5.21
O=C1NC(=O)N(c2ccc3c(c2)OCO3)C(=O)/C1=C/c1cccs1	1.66
Cc1cc(C=C2C(=O)NC(=O)NC2=O)c(C)n1-c1ccncc1	2.32
CC(C)[C@H]1C(=O)O[C@H](C(C)C)C(=O)N(C)[C@@H](C(C)C)C(=O)O[C@H](C(C)C)C(=O)N(C)[C@@H](C(C)C)C(=O)O[C@H](C(C)C)C(=O)N1C	-4.32 (active)
COc1ccc(OCC(=O)N2CCN(C3CCC(c4ccccc4)CC3)CC2)cc1 (stereo unspecified)	-4.73 (active)
CNCCc1c[nH]c2ccccc12	-0.16

Compound	z-score
Cn1c(=O)c2c(ncn2CCCl)n(C)c1=O	0.35
CC1=NCCc2c1[nH]c1ccccc21	-0.55
CCc1ccccc1N1C(=O)/C(=C/c2ccc(N3CCN(C)CC3)o2)C(=O)NC1=S	3.37
Nc1cc2nc3ccccc3nc2cc1N	3.68
N#Cc1ccccc1Cn1cc(C(=O)c2ccco2)c2ccccc21	-6.56 (active)
CN1C(=O)C(=Cc2ccc(N3CCCCC3)o2)C(=O)N(C)C1=S	4.86
CC(C)N1CCN(Cc2cccc([N+](=O)[O-])c2)CC1	2.53
c1ccc2c(NC3=NCCS3)cccc2c1	-5.01 (active)
COc1ccc(Cl)cc1NC1=NCC(C)S1 (stereo unspecified)	-4.13 (active)
CN1C2CCC1CC(=NO)C2	0.21
CN1CCN(c2nc(Cl)ncc2F)CC1	4.91
COc1ccc(-c2cc(-c3ccccc3)[n+](C)c(-c3ccccc3)c2)cc1	-4.19 (active)
Cc1cc([N+](=O)[O-])c2ccccc2[n+]1[O-]	-6.12 (active)
CC(Cc1ccccc1)NC(=O)CN1CCCC1=O (stereo unspecified)	-3.46 (active)
Oc1c(Cl)cc(Cl)cc1CN1CCN(Cc2ccccc2)CC1	2.17
CN1CCN(c2ccc(/C=C3\C(=O)NC(=S)N(c4cccc(Br)c4)C3=O)o2)CC1	3.97
c1ccc2c(N3CCNCC3)nsc2c1	3.06
CC(=O)OC(C)(C)/C=C/C(=O)[C@](C)(O)[C@H]1[C@H](O)C[C@@]2(C)[C@@H]3CC=C4[C@H](C[C@H](O)C(=O)C4(C)C)[C@]3(C)C(=O)C[C@]12C	-4.32 (active)
CCCCCCn1c(O)c(C=Nc2ccccc2N2CCOCC2)c(=O)[nH]c1=S	3.25
CCCCCCn1c(O)c(C=NC2CCCCC2N)c(=O)[nH]c1=O (stereo unspecified)	-0.8
COc1ccccc1CN1CCN(C(=O)COc2ccccc2)CC1	-4.58 (active)
CCCCn1c(O)c(C(=O)/C=C/c2c[nH]c3ccccc23)c(=O)[nH]c1=O	12.4
CCC(=O)c1ccc(OC)c(OC)c1	-0.74
O=C(/C=C/c1ccccc1)NCCc1cnc[nH]1	-0.29
CCN(CC)c1ccc(/C=N/c2sc3c(c2C#N)C2CCN3CC2)c(O)c1	16.8
